tim23-1 inh = growth inhibitors of tim23-1 mutant yeast, primary screen, luminescence, uHTS. 1.3% of 330,000 active. AID 463212, 2010. S. cerevisiae tim23-1 growth, BacTiter-Glo luminescence, 24 h. inhibition, % at 20 µM;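 active = growth inhibition of the mutant yeast at or above 50%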;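 note: temperature-sensitive mutant grown at 25 °C; plate controls were DMSO-treated mutant yeast for no effect and medium wells lacking yeast for full effect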
TIM10 inh = growth inhibitors of isogenic TIM10 control yeast, primary screen, counter-screen for tim10-1 yeast inhibitor project, luminescence, uHTS; AID 463195, 2010; inhibition, % at 10 µM; 1.4% of 330,000 active; S. cerevisiae TIM10 strain growth, BacTiter-Glo luminescence, 24 h;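 active = inhibition of 40% or more at the single tested concentration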;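 note: wild-type TIM10 isogenic control strain grown at permissive 25 °C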
V-ATPase pHluor = regulators of yeast V-ATPase proton pumping, primary screen, pHLuorin cytosolic pH fluorescence; S. cerevisiae; 0.37% of 350,000 active; response, % at 10 µM; in the data active = response mostly above about 7.3%, no sharp cut-off; inactive = mostly below about 5.4%; note: actives read high
NALP1 yeast inh = NALP1 inflammasome inhibitors in reconstituted yeast, colorimetric, S. cerevisiae, triplicate retest | inhibition, % at 10 µM | S. cerevisiae NALP1/ASC/caspase-1 growth, X-gal OD620, 72 h | AID 2071, 2009 | 0.61% of 280,000 active; in the data active = inhibition mostly above about 24%, no sharp cut-off; inactive = mostly below about 32%
NLRP3 yeast inh = NALP3 inflammasome inhibitors in reconstituted yeast, primary screen, luminescence, uHTS. Yeast reconstituted NLRP3/ASC/caspase-1, beta-gal luminescence, 24 h. 0.39% of 330,000 active. inhibition, % at 10 µM;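 active = inhibition of 50% or more; inactive = inhibition below 50%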;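 note: plate controls were induced DMSO wells for no effect and uninduced yeast grown without galactose for full effect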
tim10-1 inh = growth inhibitors of tim10-1 mutant yeast, primary screen, luminescence, uHTS | S. cerevisiae tim10-1 ts strain growth, BacTiter-Glo, 24 h | inhibition, % at 20 µM | 2.2% of 330,000 active;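 active = inhibition of at least 40%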;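 note: mutant grown at 25 °C; 0% = DMSO wells with yeast and 100% = wells holding no yeast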
tim10 confirm = growth inhibitors of wild-type TIM10 yeast, confirmation, counter-screen for tim10-1 synthetic lethality project, single concentration, luminescence, S. cerevisiae. shares compounds with TIM10 inh. S. cerevisiae tim10 strain growth, BacTiter-Glo luminescence, 24 h. inhibition, % at 10 µM. 63% of 4,600 active;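 active = inhibition of yeast growth at or above a set limit in either of two replicates at 10 µM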;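 note: this counterscreen used the strain with wild-type TIM10; 0% = yeast with DMSO and 100% = medium wells lacking yeast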
* hit, by the source's call; x = no result given. Most compounds without a hit are left out; they make up all but 4.2% or so of the library.

SMILES	tim23-1 inh	TIM10 inh	V-ATPase pHluor	NALP1 yeast inh	NLRP3 yeast inh	tim10-1 inh	tim10 confirm
CCOc1ccccc1OCC(=O)OCC(=O)Nc1ncc(Cl)cc1Cl	11	-1	1	-14	0	1	x
CCCOc1ccccc1OCC(=O)Nc1ccc(S(=O)(=O)N2CCCC2)cc1	36	23	-1	x	24	38	x
CCc1ccc(N(C(=O)c2ccco2)C(C(=O)NC2CCCC2)c2ccco2)cc1 (configuration not stated)	23	42*	-5	x	-1	27	-27
Cc1cc(C)c2nc(NNC(=O)c3ccc(S(=O)(=O)N4CCCCC4)cc3)sc2c1	29	-18	-2	25	8	-4	x
CC12CCC(C(=O)N(CSC(=S)N/N=C\c3ccccc3)C1=O)C2(C)C (configuration not stated)	5	58*	-4	5	22	36	50*
Cc1cccc(C)c1NC(=S)NC(=O)c1ccc(Br)o1	38	42*	0	10	-17	34	43*
O=C1c2ccccc2-c2cc(Br)ccc2NC1O (configuration not stated)	x	x	3	x	x	x	x
CCOC(=O)c1cnn(-c2ccc(NS(=O)(=O)c3ccc(Cl)cc3)cc2)c1C(F)(F)F	28	52*	-3	-13	14	27	6
CCOC(=O)N/N=C/c1c(C)c(C(=O)c2ccc(F)cc2)n2ccccc12	37	44*	-1	11	25	40	32*
COc1cccc(N2CCN(C(=O)c3ccc4nc(N5CCC(C)CC5)sc4c3)CC2)c1	39	42*	x	x	17	31	42*
CCCCOc1ccc(C(=O)NCC2(c3ccccc3)CCOCC2)cc1	41	20	2	9	15	31	x
COc1ccc2cc3cc(C(=O)NCCCN4CCc5ccccc5C4)sc3nc2c1	13	63*	4	4	-3	8	54*
O=C1CCN(CCCN2CCC(=O)NC2=S)C(=S)N1	x	x	0	x	x	x	x
Cc1ccc(C(=O)NC(=S)Nc2ccccc2N2CCCC2)cc1[N+](=O)[O-]	44	43*	-2	-7	13	32	-39
CC12CCC(c3nnc(SCC(=O)Nc4cccc5ccccc45)nc31)C2(C)C (configuration not stated)	38	46*	-2	-6	-1	36	24
CC(=O)Nc1ccc(NC(=O)COC(=O)c2c(C)nn(-c3ccccc3)c2C)cc1	2	7	0	17	16	11	x
COCC1CCN(C(=O)c2cc(COc3ccc(C)c(C)c3)on2)C1 (configuration not stated)	13	3	0	3	34	4	x
O=C(N/N=C/c1ccc([N+](=O)[O-])o1)c1sc2ccccc2c1Cl	47	69*	8	x	10	25	65*
CCn1c(SCc2nc3sc(C(=O)O)c(C)c3c(=O)[nH]2)nc2ccccc21	-1	-1	-3	6	17	4	x
Cc1cccc(-n2cc(-c3ccc([N+](=O)[O-])cc3)[nH]c2=S)c1	-12	9	1	23	16	2	x
COCCN1C(=O)C(=O)/C(=C(/O)c2ccc(S(=O)(=O)N3CCCCC3)cc2)C1c1ccc(OC)cc1 (configuration not stated)	-3	90*	3	14	3	1	5
Cc1cc(C(=O)NN=Cc2ccc(OC(=O)c3ccco3)cc2)c(C)o1	9	-2	1	x	-1	-28	x
O=C(NCc1ccco1)C(c1ccccc1)N(Cc1ccccc1)C(=O)Cn1nnc2ccccc21 (configuration not stated)	5	12	1	-4	2	14	x
COc1ccc(OC)c(S(=O)(=O)Nc2cccc(O)c2)c1	9	9	-2	x	10	-10	x
CC(Sc1nnnn1C)C(=O)Nc1ccc(Oc2ccccc2)cc1 (configuration not stated)	-10	-3	-6	6	-1	-4	x
SMILES	tim23-1 inh	TIM10 inh	V-ATPase pHluor	NALP1 yeast inh	NLRP3 yeast inh	tim10-1 inh	tim10 confirm
O=c1c2[nH]c3ccc(F)cc3c2ncn1CCCn1ccnc1	14	5	1	12	3	3	x
S=C(NCCCc1ccccc1)Nc1ccccc1	47	23	-2	3	14	29	x
N/C(=N\OC(=O)c1ccc2ccccc2c1)c1ccccn1	13	45*	8	-3	5	36	51*
COC(=O)C(C)Nc1cccc(Br)c1 (configuration not stated)	-1	-2	-4	x	-5	-1	x
Cc1ccc(C)c(Oc2coc3cc(OC(=O)c4cccs4)ccc3c2=O)c1	26	40*	-1	x	21	31	23
Cc1ccc(S(=O)(=O)N[C@@H](C)C(=O)N2CCC(C(=O)N3CCC[C@H]3C(=O)O)CC2)cc1	15	12	0	-22	8	17	x
COc1ccc(CN2C(=O)c3ccccc3C2=O)cc1C(=O)Nc1ccccc1N1CCOCC1	21	20	-3	8	-8	28	x
O=C(NCCc1ccc(F)cc1)C(=O)NCC1CCCN1S(=O)(=O)c1ccccc1 (configuration not stated)	3	-10	8	x	8	2	x
Cc1cc(C(=O)CN2C(=O)C3CC=CCC3C2=O)c(C)n1-c1ccccc1 (configuration not stated)	39	43*	5	3	11	26	7
Cc1cc(C(=O)N/N=C/c2ccc([N+](=O)[O-])o2)c(C)o1	24	41*	-2	5	-11	24	25
O=Cc1cc(N=Nc2ccccc2Cl)ccc1O	29	62*	-2	-8	47	12	76*
Cc1ccc(CC(=O)O/N=C(\N)c2ccccn2)cc1	21	24	-3	3	19	38	x
CC(C)Cn1[nH]c2c3c(ccc2c1=O)C(=O)c1ccccc1C3=O	28	58*	2	-3	30	24	49*
CCCCCCOC(=O)Sc1nc2ccccc2o1	38	77*	6	5	22	-19	72*
O=C(/C=C/c1ccc2c(c1)OCO2)NCCSCc1ccc(Cl)cc1Cl	13	41*	3	4	26	37	3
CC(=O)C(Sc1nc(NC(C)(C)C)nc(N(C)C)n1)C(C)=O	27	44*	-1	-12	16	29	12
Clc1cccc(-c2nc(-c3ccccn3)no2)c1	-6	1	1	-6	9	17	x

Assay outcomes as filed in PubChem.
